Measurements reported in ChEMBL document CHEMBL1961873, “Compounds: GSK PKIS; Assays: Nanosyn kinase panel” (2012).

What was measured:
[1] = biological target: T1, Muscle, skeletal receptor tyrosine-protein kinase (Homo sapiens) (UniProt O15146); details: at 1 µM;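 further: reported value is the mean percent inhibition of MuSK kinase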
T1 sequence (whole entry): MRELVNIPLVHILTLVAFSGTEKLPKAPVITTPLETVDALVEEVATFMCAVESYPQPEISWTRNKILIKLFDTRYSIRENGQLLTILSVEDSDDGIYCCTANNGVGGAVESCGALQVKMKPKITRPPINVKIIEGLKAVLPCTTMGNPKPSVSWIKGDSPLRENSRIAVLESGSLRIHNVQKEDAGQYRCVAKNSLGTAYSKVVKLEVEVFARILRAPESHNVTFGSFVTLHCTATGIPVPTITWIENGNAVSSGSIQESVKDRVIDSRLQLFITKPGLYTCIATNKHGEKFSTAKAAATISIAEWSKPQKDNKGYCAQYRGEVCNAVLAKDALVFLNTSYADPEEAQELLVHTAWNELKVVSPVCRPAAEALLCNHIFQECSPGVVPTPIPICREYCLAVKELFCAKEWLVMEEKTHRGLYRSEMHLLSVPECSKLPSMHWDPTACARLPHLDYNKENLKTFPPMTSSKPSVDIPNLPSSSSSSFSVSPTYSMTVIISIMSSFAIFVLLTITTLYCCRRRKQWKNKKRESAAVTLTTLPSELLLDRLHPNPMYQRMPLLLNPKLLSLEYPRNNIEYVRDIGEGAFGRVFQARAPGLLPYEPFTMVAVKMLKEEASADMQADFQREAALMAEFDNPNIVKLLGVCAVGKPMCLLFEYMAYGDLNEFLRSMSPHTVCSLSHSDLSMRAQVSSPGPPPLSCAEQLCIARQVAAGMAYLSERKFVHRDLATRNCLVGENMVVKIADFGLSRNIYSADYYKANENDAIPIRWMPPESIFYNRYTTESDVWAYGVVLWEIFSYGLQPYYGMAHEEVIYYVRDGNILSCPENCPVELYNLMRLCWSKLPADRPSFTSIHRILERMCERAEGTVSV

[2] = biological target: Platelet-derived growth factor receptor alpha (Homo sapiens) (UniProt P16234); details: at 0.1 µM
[3] = biological target: Platelet-derived growth factor receptor alpha (Homo sapiens) (UniProt P16234); details: at 1 µM
[4] = tested on: Platelet-derived growth factor receptor alpha (Homo sapiens), P16234 [D842V]; details: at 0.1 µM
[5] = tested on: Platelet-derived growth factor receptor alpha (Homo sapiens), P16234 [D842V]; details: at 1 µM
[6] = tested on: Platelet-derived growth factor receptor alpha (Homo sapiens), P16234 [T674I]; details: at 0.1 µM
[7] = tested on: Platelet-derived growth factor receptor alpha (Homo sapiens), P16234 [T674I]; details: at 1 µM
[8] = tested on: Platelet-derived growth factor receptor alpha (Homo sapiens), P16234 [V561D]; details: at 0.1 µM
[9] = tested on: Platelet-derived growth factor receptor alpha (Homo sapiens), P16234 [V561D]; details: at 1 µM
[10] = biological target: Platelet-derived growth factor receptor beta (Homo sapiens) (UniProt P09619); details: at 0.1 µM
[11] = biological target: Platelet-derived growth factor receptor beta (Homo sapiens) (UniProt P09619); details: at 1 µM
[12] = biological target: Tyrosine-protein kinase FRK (Homo sapiens) (UniProt P42685); details: at 0.1 µM
[13] = biological target: Tyrosine-protein kinase FRK (Homo sapiens) (UniProt P42685); details: at 1 µM
[14] = biological target: Protein-tyrosine kinase 2-beta (Homo sapiens) (UniProt Q14289); details: at 0.1 µM
[15] = biological target: Protein-tyrosine kinase 2-beta (Homo sapiens) (UniProt Q14289); details: at 1 µM
[16] = biological target: Proto-oncogene tyrosine-protein kinase receptor Ret (Homo sapiens) (UniProt P07949); details: at 0.1 µM
[17] = biological target: Proto-oncogene tyrosine-protein kinase receptor Ret (Homo sapiens) (UniProt P07949); details: at 1 µM
[18] = tested on: Proto-oncogene tyrosine-protein kinase receptor Ret (Homo sapiens), P07949 [V804L]; details: at 0.1 µM
[19] = tested on: Proto-oncogene tyrosine-protein kinase receptor Ret (Homo sapiens), P07949 [V804L]; details: at 1 µM
[20] = tested on: Proto-oncogene tyrosine-protein kinase receptor Ret (Homo sapiens), P07949 [Y791F]; details: at 0.1 µM
Sequence of Proto-oncogene tyrosine-protein kinase receptor Ret (Homo sapiens), P07949 [Y791F] (P07949 whole entry Y791F): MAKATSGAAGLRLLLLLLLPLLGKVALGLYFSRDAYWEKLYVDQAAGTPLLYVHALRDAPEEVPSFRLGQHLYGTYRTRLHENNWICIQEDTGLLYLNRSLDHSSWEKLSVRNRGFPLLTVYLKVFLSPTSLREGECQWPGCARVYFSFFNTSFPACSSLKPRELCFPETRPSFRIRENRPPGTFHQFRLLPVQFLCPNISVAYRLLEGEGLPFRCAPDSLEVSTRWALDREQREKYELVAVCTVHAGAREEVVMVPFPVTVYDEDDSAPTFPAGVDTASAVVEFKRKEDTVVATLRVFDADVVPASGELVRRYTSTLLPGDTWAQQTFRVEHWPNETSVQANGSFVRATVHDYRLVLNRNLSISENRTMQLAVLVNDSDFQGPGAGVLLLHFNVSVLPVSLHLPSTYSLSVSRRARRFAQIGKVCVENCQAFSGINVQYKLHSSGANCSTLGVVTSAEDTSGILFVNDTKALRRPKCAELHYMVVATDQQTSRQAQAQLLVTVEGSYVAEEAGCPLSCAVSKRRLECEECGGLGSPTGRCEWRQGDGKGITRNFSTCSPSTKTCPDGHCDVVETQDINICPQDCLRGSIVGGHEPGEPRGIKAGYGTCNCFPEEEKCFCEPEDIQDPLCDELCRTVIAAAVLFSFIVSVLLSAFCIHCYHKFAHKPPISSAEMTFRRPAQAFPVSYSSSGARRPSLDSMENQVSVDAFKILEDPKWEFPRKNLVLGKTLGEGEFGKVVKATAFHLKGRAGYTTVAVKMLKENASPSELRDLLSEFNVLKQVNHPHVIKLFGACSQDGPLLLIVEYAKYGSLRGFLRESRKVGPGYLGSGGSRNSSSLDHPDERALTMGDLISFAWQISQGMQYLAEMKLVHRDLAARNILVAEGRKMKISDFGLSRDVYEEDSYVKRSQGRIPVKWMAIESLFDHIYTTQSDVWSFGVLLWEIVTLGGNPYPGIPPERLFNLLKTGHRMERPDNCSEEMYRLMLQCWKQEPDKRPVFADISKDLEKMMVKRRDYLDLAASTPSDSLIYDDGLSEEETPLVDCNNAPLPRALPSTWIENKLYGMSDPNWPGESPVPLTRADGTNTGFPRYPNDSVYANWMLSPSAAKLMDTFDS

Sequence of Platelet-derived growth factor receptor alpha (Homo sapiens), P16234 [V561D] (P16234 whole entry V561D): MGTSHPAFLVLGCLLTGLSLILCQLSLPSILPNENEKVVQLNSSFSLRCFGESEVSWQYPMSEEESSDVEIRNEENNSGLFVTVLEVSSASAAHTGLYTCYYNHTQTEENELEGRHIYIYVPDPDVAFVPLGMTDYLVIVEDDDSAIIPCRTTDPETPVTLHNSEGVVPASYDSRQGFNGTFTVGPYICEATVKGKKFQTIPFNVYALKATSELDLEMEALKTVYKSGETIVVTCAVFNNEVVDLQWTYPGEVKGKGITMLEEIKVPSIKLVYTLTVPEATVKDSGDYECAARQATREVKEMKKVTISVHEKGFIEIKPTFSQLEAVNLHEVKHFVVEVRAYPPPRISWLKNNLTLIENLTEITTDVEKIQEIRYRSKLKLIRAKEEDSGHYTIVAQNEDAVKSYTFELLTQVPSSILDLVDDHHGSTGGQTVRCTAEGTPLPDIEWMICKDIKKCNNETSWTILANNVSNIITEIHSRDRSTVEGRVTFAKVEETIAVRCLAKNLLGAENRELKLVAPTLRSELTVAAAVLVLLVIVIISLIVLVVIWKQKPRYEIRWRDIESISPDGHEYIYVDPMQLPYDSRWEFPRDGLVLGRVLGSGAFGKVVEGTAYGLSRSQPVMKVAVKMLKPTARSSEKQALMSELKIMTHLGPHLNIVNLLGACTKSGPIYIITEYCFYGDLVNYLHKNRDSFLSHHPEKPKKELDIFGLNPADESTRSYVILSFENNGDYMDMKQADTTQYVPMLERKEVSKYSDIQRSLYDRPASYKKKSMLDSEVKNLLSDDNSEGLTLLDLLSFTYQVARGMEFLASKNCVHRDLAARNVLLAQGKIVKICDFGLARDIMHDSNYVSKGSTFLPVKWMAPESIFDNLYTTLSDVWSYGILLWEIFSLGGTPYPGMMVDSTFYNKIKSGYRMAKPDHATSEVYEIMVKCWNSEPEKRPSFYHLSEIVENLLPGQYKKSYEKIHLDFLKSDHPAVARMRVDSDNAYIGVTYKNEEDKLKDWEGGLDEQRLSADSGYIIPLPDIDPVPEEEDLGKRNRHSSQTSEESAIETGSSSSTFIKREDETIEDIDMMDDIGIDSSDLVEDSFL
Sequence of Tyrosine-protein kinase FRK (Homo sapiens) (P42685 whole entry): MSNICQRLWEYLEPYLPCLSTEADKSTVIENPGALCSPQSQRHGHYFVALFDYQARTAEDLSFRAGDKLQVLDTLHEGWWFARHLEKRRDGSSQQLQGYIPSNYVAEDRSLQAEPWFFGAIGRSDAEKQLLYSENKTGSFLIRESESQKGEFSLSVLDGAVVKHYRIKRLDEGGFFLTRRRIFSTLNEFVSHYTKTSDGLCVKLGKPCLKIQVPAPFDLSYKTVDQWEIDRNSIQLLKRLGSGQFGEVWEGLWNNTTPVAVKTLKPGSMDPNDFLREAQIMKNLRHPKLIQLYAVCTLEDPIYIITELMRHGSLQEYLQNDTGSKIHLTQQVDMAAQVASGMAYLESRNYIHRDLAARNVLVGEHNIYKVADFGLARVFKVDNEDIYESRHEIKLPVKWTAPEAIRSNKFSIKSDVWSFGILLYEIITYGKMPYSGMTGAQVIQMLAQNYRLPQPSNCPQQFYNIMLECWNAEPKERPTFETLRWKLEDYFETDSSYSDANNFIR
Sequence of Platelet-derived growth factor receptor alpha (Homo sapiens) (P16234 whole entry): as the sequence (P16234 whole entry V561D) above, with D561V counted along it
Sequence of Protein-tyrosine kinase 2-beta (Homo sapiens) (Q14289 whole entry, looked up): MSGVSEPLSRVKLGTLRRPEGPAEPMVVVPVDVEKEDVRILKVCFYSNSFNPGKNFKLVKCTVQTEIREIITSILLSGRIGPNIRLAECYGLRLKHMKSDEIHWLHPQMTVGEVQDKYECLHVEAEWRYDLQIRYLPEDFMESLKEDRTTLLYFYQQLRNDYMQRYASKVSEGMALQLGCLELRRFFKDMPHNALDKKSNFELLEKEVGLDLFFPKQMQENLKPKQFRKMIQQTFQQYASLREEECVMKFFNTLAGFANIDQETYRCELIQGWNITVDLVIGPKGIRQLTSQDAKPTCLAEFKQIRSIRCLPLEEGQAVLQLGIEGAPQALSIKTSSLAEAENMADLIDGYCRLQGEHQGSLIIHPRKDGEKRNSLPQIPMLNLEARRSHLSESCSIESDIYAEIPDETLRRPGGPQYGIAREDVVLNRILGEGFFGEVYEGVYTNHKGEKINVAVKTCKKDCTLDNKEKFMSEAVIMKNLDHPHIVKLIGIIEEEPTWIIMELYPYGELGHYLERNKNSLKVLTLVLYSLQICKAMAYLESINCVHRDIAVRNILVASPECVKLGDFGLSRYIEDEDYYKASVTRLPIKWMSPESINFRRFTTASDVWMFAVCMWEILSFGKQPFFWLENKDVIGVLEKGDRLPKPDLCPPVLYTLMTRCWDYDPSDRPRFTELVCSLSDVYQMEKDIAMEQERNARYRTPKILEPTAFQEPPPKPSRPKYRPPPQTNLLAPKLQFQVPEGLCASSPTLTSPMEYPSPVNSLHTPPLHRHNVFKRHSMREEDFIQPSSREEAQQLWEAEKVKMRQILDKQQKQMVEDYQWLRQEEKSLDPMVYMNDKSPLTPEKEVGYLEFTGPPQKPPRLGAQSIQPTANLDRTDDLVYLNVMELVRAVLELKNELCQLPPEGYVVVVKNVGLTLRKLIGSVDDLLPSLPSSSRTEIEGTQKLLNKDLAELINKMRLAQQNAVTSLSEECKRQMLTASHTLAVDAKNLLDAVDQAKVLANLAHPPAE

Compound	inhibition [1]	inhibition [2]	inhibition [3]	inhibition [4]	inhibition [5]	inhibition [6]	inhibition [7]	inhibition [8]	inhibition [9]	inhibition [10]	inhibition [11]	inhibition [12]	inhibition [13]	inhibition [14]	inhibition [15]	inhibition [16]	inhibition [17]	inhibition [18]	inhibition [19]	inhibition [20]
COC(=O)Nc1nc2ccc(Oc3ccc(NC(=O)Nc4cccc(Cl)c4)cc3)cc2[nH]1	33.2%	62.2%	76.9%	2.44%	8.07%	76.6%	85.5%	74.6%	92.6%	12.2%	28.7%	0.45%	0.48%	0.45%	5.25%	52.1%	74.4%	23.8%	54.8%	45.5%
COC(=O)Nc1nc2ccc(S(=O)(=O)c3ccc(NC(=O)Nc4cc(C(F)(F)F)ccc4F)cc3)cc2[nH]1	4.85%	2.65%	4.3%	3.19%	0.61%	3.85%	2.62%	2.98%	3.2%	5.73%	4.49%	2.02%	0.33%	2.8%	6.27%	5.15%	5.22%	5.11%	2.64%	5.5%
Clc1ccc(-c2nn3ncccc3c2-c2ccnc(Nc3ccccc3)n2)cc1	1.46%	6.5%	31.3%	6.95%	18.8%	3.65%	8.75%	12.4%	42%	6.84%	39.4%	0.95%	3.48%	7.96%	14.7%	8.76%	42%	4.29%	4.92%	9.6%
COc1cc2ncn(-c3cc(OCc4ccccc4C(F)(F)F)c(C(=O)N(C)C)s3)c2cc1OC	2.19%	11%	39.9%	4.06%	23.9%	2.17%	1.13%	5.15%	26.5%	6.2%	34.4%	0.68%	-0.25%	-0.29%	-5.44%	3.06%	22.1%	0.43%	7.17%	1.87%
COc1ccc2[nH]c3c4[nH]c5ccc(OC)cc5c4c4c(c3c2c1)C(=O)NC4=O	11.8%	81.1%	83.5%	94.8%	96.3%	65.7%	94.3%	93.8%	96.8%	78.2%	85.1%	-0.26%	0.68%	29.5%	80.6%	40.5%	77.3%	71%	82.1%	44.8%
CCN1CCC(CC(=O)Nc2n[nH]c3nnc(-c4cccc(F)c4F)cc23)CC1	-2.42%	5.32%	10.4%	4.75%	2.84%	3.48%	4.83%	2.85%	3.83%	-0.56%	5.87%	0.59%	-2.06%	2.01%	2.8%	3.04%	1.36%	3.31%	3.73%	4.22%
CCCN(CCS(C)(=O)=O)Cc1ccc(-c2ccc3ncnc(Nc4ccc(OCc5cccc(F)c5)c(Cl)c4)c3c2)o1	2.34%	7.21%	16.2%	3.62%	5.72%	4.68%	4.67%	2.84%	7.4%	3.14%	8.69%	0.49%	2.46%	3.28%	-1.09%	4.68%	7.59%	1.01%	5.01%	2.4%
